Out of some 340,000 compounds screened, about 930 (0.27%) were called active.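 The calls were made as follows: active = inhibition above the screen-wide average of all tested compounds plus 3 SD (cut at about 25% in these data); inactive = the rest.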 The list comes from a sample in which actives are over-represented; it also holds similar structures and randomly drawn compounds.

We go through 60 compounds from PubChem BioAssay AID492972 (The Scripps Research Institute Molecular Screening Center, 2010).

Sequence of Platelet-activating factor acetylhydrolase IB subunit alpha1 (Homo sapiens) (Q15102 whole entry, looked up): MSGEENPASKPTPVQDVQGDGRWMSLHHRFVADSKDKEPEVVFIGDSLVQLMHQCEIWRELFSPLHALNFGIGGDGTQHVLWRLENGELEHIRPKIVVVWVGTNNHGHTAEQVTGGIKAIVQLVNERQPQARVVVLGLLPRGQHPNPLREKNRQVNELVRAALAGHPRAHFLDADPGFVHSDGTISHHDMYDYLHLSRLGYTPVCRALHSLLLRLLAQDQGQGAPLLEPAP

This assay concerns the target Platelet-activating factor acetylhydrolase IB subunit alpha1 (Homo sapiens) (UniProt Q15102). Kind of assay: inhibition of PAF acetylhydrolase 1B subunit 3 – biochemical, fluorescence polarization, human, primary screen (AID 492972).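 Also: 0% = enzyme with DMSO only and 100% = wells lacking PAFAH1B3 protein.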 As to conditions: recombinant PAFAH1B3, FP-rhodamine probe, at 3.39 µM, hits give high values.
As for `O=C(NN=C1CCC(=NNC(=O)c2cccnc2)CC1)c1cccnc1`, the inhibition is 8.42% (inactive). Next, `COC(=O)CNC(=O)C(CCSC)NC(C)=O` (stereo not given): -4.04% (inactive); `Cc1c(-c2ccccc2)n[nH]c1C(=O)N=Nc1c(O)[nH]c2ccccc12`: -61.7% (inactive); `CC(C)(C)NC(=O)NC(=O)CN1CCC(Cc2ccccc2)CC1`: 0.05% (inactive).

Take `Cn1cccc1/C=N/NC(=O)c1ccc(OC(F)(F)C(F)F)cc1`: the inhibition was 4.01% (inactive).

Take `COc1cccc(C2CC(c3ccccc3)=NN2S(=O)(=O)c2ccccc2)c1OC` (stereo not given): the inhibition is 0.58% (inactive). As for `CC(C)CN1CC(C)C(=O)N(c2ccccc2)C1=S` (stereo not given), the inhibition was 0.15% (inactive). The same measure for `CCOC(=O)[C@H]1[C@H]2COc3ccc(Br)cc3[C@@H]2N2C(=O)CN(C)C(=O)[C@@]12C`: 2.41% (inactive). Next, `Cc1ccc(S(=O)(=O)N2CCN(C(=O)Cc3sc(C)nc3-c3ccc(F)cc3)CC2)c(C)c1`: 4.17% (inactive); `CCC(C)C(NC(=O)C1CCC(=O)N1C(=O)OCc1ccccc1)C(=O)NC(C(=O)N1CCCC1C(N)=O)C(C)CC` (stereo not given): -7.74% (inactive); `Nc1ccc2nc3c(=O)[nH]c(=S)[nH]c3nc2c1`: 48.8% (active). Take `COc1ccc(NC(=O)C(Br)C(C)C)cc1` (stereo not given): the inhibition is 3.86% (inactive).

Take `Clc1ccc(C=NC23CN4CN(CN(C4)C2)C3)cc1`: the inhibition is 0.87% (inactive). Regarding `COCCNC(=O)c1snc2ccc(Cl)cc12`, the inhibition was 8.07% (inactive). The same measure for `CC(NCC(=O)Nc1ccccc1C(=O)NC1CC1)c1ccccc1Cl` (stereo not given): 3.15% (inactive); for `CN(C1CCS(=O)(=O)C1)S(=O)(=O)c1ccc2ccccc2c1` (stereo not given): 3.01% (inactive). Next, `CCOC(=O)CC(NC(=O)C1c2ccccc2Oc2ccccc21)c1ccc(C)cc1` (stereo not given): 6.13% (inactive); `COc1cc(CNCCN(C)C)ccc1OCc1c(F)cccc1Cl`: 7.89% (inactive); `Cc1ccc(N2C(=O)S/C(=C/c3cn(C)c4ccccc34)C2=O)cc1`: 1.18% (inactive). With `O=C(CN1C(=O)NC2(CCCCCC2)C1=O)Nc1ccc([N+](=O)[O-])cc1`, the inhibition was 7% (inactive). Turning to `COCCNC(=S)N1CCC(NC(=O)C23CC4CC(CC(C4)C2)C3)CC1`, the inhibition is 7.45% (inactive).

Take `CCCN(CCC)C(=O)C1c2ccccc2Oc2ccccc21`: the inhibition was 27.8% (active). Regarding `COc1ccccc1C(=O)c1ccccc1C(=O)c1ccccc1`, the inhibition was 8.6% (inactive). The same measure for `O=C(NCc1ccccc1)C(c1cccnc1)N(C(=O)c1csnn1)c1ccc(F)cc1` (stereo not given): 4.83% (inactive). Regarding `N#Cc1c(-c2ccc(Cl)cc2)c2c([nH]c1=S)CCCC2`, the inhibition is 2.52% (inactive). The same measure for `N#CCC(=O)N/N=C/c1cn(Cc2ccc3ccccc3c2)c2ccccc12`: -0.94% (inactive); for `COC(=O)Cc1ccc(N(Cc2ccccc2F)S(=O)(=O)c2ccc(Br)cc2)cc1`: 8.61% (inactive); for `O=C(Nc1cccc2c1CCCC2)c1ccc(F)cc1`: 7.49% (inactive).

As to `COc1ccc(N2CCN(C(=O)CN3C(=O)COc4ccccc43)CC2)cc1`, the inhibition was 3.49% (inactive). As to `O=C(/C=C(O)/C=C/c1ccc(O)cc1)/C=C/c1ccc(O)cc1`, the inhibition is 36.6% (active). The same measure for `COc1ccc(C(=O)COC(=O)c2ccc([N+](=O)[O-])s2)cc1OC`: 33.9% (active); for `CC1CCCC(NC(=O)COC(=O)[C@@H]2CC(O)CN2S(=O)(=O)c2ccc3c(c2)OCCO3)C1C` (stereo not given in full): -2.21% (inactive).

On to `CN1CCN(C(=O)c2cnn(-c3ccccc3)c2NC(=O)c2ccc([N+](=O)[O-])cc2)CC1`, for which the inhibition was 6.79% (inactive). Next, `COc1ccccc1-c1nnc2n1N=C(c1ccc(OC(F)F)c(OCC3CC3)c1)CS2`: -0.82% (inactive); `c1ccc(CC2CCN(c3nc4ccccc4n4cnnc34)CC2)cc1`: -2.84% (inactive); `Cc1ccc(C)c(NC(=O)COC(=O)CSc2ccccc2)c1`: 1.73% (inactive). `COC(=O)CCSc1cc([N+](=O)[O-])cc2c1c(C1OCCS1)nn2-c1ccccc1` (stereo not given): the inhibition was -0.28% (inactive). Next, `Cc1ccc(S(=O)(=O)NNC(=O)Nc2cccc3ccccc23)cc1`: 3.24% (inactive); `Cc1ccc(N=C2NC(=O)/C(=C/C=C/c3ccco3)S2)cc1C`: -1.25% (inactive). Turning to `COc1ccc(C(=O)C(C)OC(=O)c2cccc(S(=O)(=O)Nc3c(C)n(C)n(-c4ccccc4)c3=O)c2)cc1` (stereo not given), the inhibition is 10% (inactive). Take `Cn1ncc(Br)c1C(=O)NC1CCCC1`: the inhibition was 4.81% (inactive). The same measure for `CCOC(=O)C1=C(CN2CCc3ccccc32)NC(=O)NC1c1cc(C)ccc1C` (stereo not given): 0.4% (inactive); for `N#Cc1ccc(S(=O)(=O)NCC(=O)OCC(=O)NCCc2ccccc2)cc1`: -8.29% (inactive). Next, `CN(C)CCN=c1cc(-c2ccccc2)oc2ccc(Cl)cc12`: 5.11% (inactive); `COC(=O)C1=C(C)N(C)C(=O)NC1c1ccc([N+](=O)[O-])o1` (stereo not given): 0.98% (inactive); `COc1ccccc1C(C)NC(=O)Cc1ccsc1` (stereo not given): 4.64% (inactive). The same measure for `COc1ccc(NC(=O)CCCC(=O)c2ccccc2)cc1`: -0.24% (inactive); for `O=C(O)c1ccc(OCC2CCCO2)cc1` (stereo not given): 10.9% (inactive).

In the case of `OC(c1ccccc1)C(CN1CCOCC1)c1ccccc1` (stereo not given), the inhibition is 0.69% (inactive). The same measure for `C=C1c2c(Cl)ccc(O)c2C(O)=C2C(=O)[C@]3(O)C(O)=C(C(N)=O)C(=O)[C@@H](N(C)C)[C@@H]3[C@@H](O)C12` (stereo not given in full): 32.6% (active). The same measure for `CN(CC(=O)NCc1ccc2c(c1)OCO2)CC(=O)Nc1ccc(F)c(F)c1F`: 7.36% (inactive). Regarding `O=C(Nc1ccc(Br)cc1)C1CCC(=O)N1Cc1ccccc1Cl` (stereo not given), the inhibition was 7.1% (inactive). The same measure for `CCn1ncc(C2=NOC(C(=O)Nc3ccccc3C(=O)OC)C2)c1C` (stereo not given): 9.12% (inactive); for `COc1ccccc1N1CCN(c2nc(C)cc(=O)[nH]2)CC1`: 9.92% (inactive); for `O=C1C(Cl)=C(Oc2ccccc2)C(=O)c2ccccc21`: 37.3% (active).

As for `C/C=N/N(c1ccccc1)c1ccccc1`, the inhibition was 0.33% (inactive). Next, `CCCCNC(=O)N(O)C1N(/N=C/c2ccc(N(C)C)cc2)C(=S)SC1(C)C` (stereo not given): 40.5% (active); `O=C(NN=Cc1ccccc1O)NN=Cc1ccccc1O`: 7.65% (inactive).

On to `O=C(Nc1ccc(CN2CCOCC2)cc1)c1cc(Cl)ccc1Cl`, for which the inhibition was 7.42% (inactive). The same measure for `OCCNc1nc2ccccc2n1-c1ncnc2sc3c(c12)CCC3`: 10.6% (inactive).
